Results on five molecules are retold here after PubChem BioAssay (EPA / NIEHS).

Records with an inconclusive call do not appear. The source made the active and inactive calls. How the source made its calls, unless noted: active means hit-call score of the fitted dose curve at least 0.9, where 1 is the maximum; inactive means score below 0.9.

A short description of experiment [1]: ATG_TAL_CIS: Attagene CIS-FACTORIAL HepG2 Assay for human TAL Basal Promoter (AID 2282966).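 Further: background control endpoint measuring basal TAL promoter reporter mRNA not a specific factor.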 The conditions noted are these: HepG2 Attagene cis-factorial TAL promoter reporter; actives raise or lower the signal. A digest of the protocol:
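HepG2, transient MRTU transfection, 24 h compound exposure; RNA → oligo(dT) RT → PCR → 6-FAM primer extension → HpaI digest → CE fluorescence. Bidirectional curve fit vs DMSO. Background-control readout.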

Experiment [2] is described as follows: ATG_TGFb_CIS: Attagene CIS-FACTORIAL HepG2 Assay for human Transforming Growth Factor (TGF) (AID 2282967). The note with it: HepG2 Attagene CIS TGFb reporter, mRNA transcription; actives raise or lower the signal. A digest of the protocol:
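Endogenous TGFB1-linked transcription factor activity read as reporter mRNA via RT-PCR and capillary electrophoresis, 24 h after dosing transiently transfected HepG2 cells. Gain or loss of signal fitted relative to DMSO.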

The nature of experiment [3]: ATG_VDRE_CIS: Attagene CIS-FACTORIAL HepG2 Assay for human Vitamin D Receptor Element (VDRE) (AID 2282968). The note with it: HepG2 VDRE cis-reporter transcription, actives raise or lower the signal. A digest of the protocol:
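Readout is VDRE-driven reporter mRNA reflecting endogenous factor activity in human HepG2 cells, sampled 24 h post-dose. Quantification used labelled RT-PCR products separated by capillary electrophoresis; bidirectional analysis relative to DMSO.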

For experiment [4], the target named is Nuclear receptor subfamily 1 group I member 3 (Homo sapiens) (UniProt Q14994). Kind of experiment: ATG_CAR_TRANS: Attagene TRANS-FACTORIAL HepG2 Assay for human Constitutive Androstane Receptor (CAR) (AID 2282969; active means hit-call score of the fitted dose curve at least 0.9, where 1 is the maximum;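 further: activators raise reporter mRNA above DMSO so AC50 marks induction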). The conditions noted are these: HepG2 Attagene TRANS-FACTORIAL CAR reporter. A digest of the protocol:
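Signal is reporter mRNA induction relative to DMSO, measured 24 h after dosing by RT-PCR with fluorescent primer extension and capillary electrophoresis. Human HepG2 liver cells carried transiently transfected chimeric NR-Gal4/GAL4-UAS reporter constructs.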

The target in experiment [5] is X-box-binding protein 1 (Homo sapiens) (UniProt P17861). The experiment is described as follows: ATG_Xbp1_CIS: Attagene CIS-FACTORIAL HepG2 Assay for human X-box Binding Protein 1 (XBP1) (AID 2282972). The note with it: HepG2 XBP1 cis-element reporter, Attagene multiplex; actives raise or lower the signal. A digest of the protocol: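 Reporter transcripts were quantified by RT-PCR with fluorescent primer extension and capillary electrophoresis after 24 h chemical exposure. Cells: transiently transfected HepG2 carrying cis-regulated reporter constructs; data fitted bidirectionally relative to DMSO.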

A short description of experiment [6]: ATG_M_19_TRANS: Attagene TRANS-FACTORIAL HepG2 Assay for M19 Transcription Factor (Internal Marker) (AID 2282974; active means hit-call score of the fitted dose curve at least 0.9, where 1 is the maximum). The note with it: HepG2 Attagene TRANS-FACTORIAL M19 internal marker reporter. A digest of the protocol:
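HepG2 transiently transfected with GAL4-UAS multiplex reporter constructs, exposed 24 h; reporter RNA quantified by RT-PCR, 6-FAM labeling, HpaI digestion and capillary electrophoresis; internal background marker fitted upward versus DMSO.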

In experiment [7] the target is Glucocorticoid receptor (Homo sapiens) (UniProt P04150). The experiment is described as follows: ATG_GR_TRANS: Attagene TRANS-FACTORIAL HepG2 Assay for human Glucocorticoid Receptor (GR) (AID 2282978; active means hit-call score of the fitted dose curve at least 0.9, where 1 is the maximum;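 further: activators score as hits since higher reporter transcript over DMSO is fitted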). The conditions noted are these: HepG2 Attagene TRANS GR reporter, mRNA transcription. A digest of the protocol: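 HepG2 cells transiently transfected with GAL4-UAS reporter units and exogenous GR-Gal4 chimera, dosed 24 h. Reporter mRNA by RT-PCR, FAM labeling, HpaI digest and capillary electrophoresis; gain-of-signal fit versus DMSO.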

Experiment [8] addresses Transcriptional activator Myb (Homo sapiens) (UniProt P10242). The experiment is described as follows: ATG_Myb_CIS: Attagene CIS-FACTORIAL HepG2 Assay for human Myeloblastosis (Myb) Proto-Oncogene Transcription Factor (AID 2282986). The note with it: HepG2 Attagene CIS-FACTORIAL Myb reporter transcription; actives raise or lower the signal. A digest of the protocol: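 Transiently transfected HepG2 cells carrying a multiplexed cis-promoter reporter set report endogenous Myb activity after 24 h compound exposure. Reporter mRNA is read by RT-PCR with capillary electrophoresis of fluorescent products, fitted bidirectionally against DMSO.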

In experiment [9] the target is Nuclear respiratory factor 1 (Homo sapiens) (UniProt Q16656). Kind of experiment: ATG_NRF1_CIS: Attagene CIS-FACTORIAL HepG2 Assay for human Nuclear Respiratory Factor 1 (NRF1) Orphan Gene (AID 2282987). The conditions noted are these: HepG2 NRF1 cis-element reporter, Attagene multiplex; actives raise or lower the signal. A digest of the protocol:
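HepG2 cells transiently transfected with multiple cis-regulated reporter units, exposed 24 h. Reporter mRNAs measured by RT-PCR, fluorescent labelling, HpaI digestion and capillary electrophoresis; bidirectional fitting against DMSO.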

Experiment [10] can be described thus: ATG_NFI_CIS: Attagene CIS-FACTORIAL HepG2 Assay for human Nuclear Factor I (NFI) (AID 2282989). The conditions noted are these: HepG2 cis-regulatory reporter, NFI response element transcription; actives raise or lower the signal. A digest of the protocol:
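Reporter transcripts were measured by RT-PCR with fluorescent primer extension and capillary electrophoresis 24 h post-treatment. HepG2 cells carried transiently transfected cis-regulated reporter constructs reporting endogenous factor activity; gain or loss fitted against DMSO baseline.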

Experiment [11] in a line: ATG_GAL4_TRANS: Attagene TRANS-FACTORIAL HepG2 Assay for GAL4 (Internal Marker) (AID 2282976; active means hit-call score of the fitted dose curve at least 0.9, where 1 is the maximum). The conditions noted are these: HepG2 Attagene TRANS GAL4 internal marker reporter. A digest of the protocol:
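RT-PCR/capillary electrophoresis readout of reporter mRNA. HepG2, transient MRTU transfection (GAL4-UAS reporters), 24 h compound exposure. Background-control endpoint, positive direction vs DMSO baseline.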

Experiment [12] concerns the target Hepatocyte nuclear factor 4-alpha (Homo sapiens) (UniProt P41235). The experiment is described as follows: ATG_HNF4a_TRANS: Attagene TRANS-FACTORIAL HepG2 Assay for human Hepatocyte Nuclear Factor 4 alpha (HNF4a) (AID 2282982; active means hit-call score of the fitted dose curve at least 0.9, where 1 is the maximum). The note with it: HepG2 HNF4a transactivation reporter, mRNA readout. A digest of the protocol: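 Activity of an exogenous HNF4a–Gal4 fusion scored as induced GAL4-UAS reporter transcripts after 24 h chemical exposure of transfected human HepG2 cells. Read-out via RT-PCR with 6-FAM labelling and capillary electrophoresis; rise over DMSO baseline.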

The target of experiment [13] is Nuclear receptor subfamily 4 group A member 2 (Homo sapiens) (UniProt P43354). The experiment is described as follows: ATG_NURR1_TRANS: Attagene TRANS-FACTORIAL HepG2 Assay for human Nuclear Receptor Related Protein 1 (NURR1) (AID 2282985; active means hit-call score of the fitted dose curve at least 0.9, where 1 is the maximum). The note with it: HepG2 Attagene TRANS reporter, mRNA readout. A digest of the protocol: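 Reporter transcript induction, measured by RT-PCR with fluorescent labelling, HpaI digestion and capillary electrophoresis, after 24 hr dosing of human HepG2 cells transiently expressing an exogenous NR-Gal4 fusion with GAL4-UAS-driven reporters; DMSO as baseline.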

In experiment [14] the target is Bile acid receptor (Homo sapiens) (UniProt Q96RI1). Kind of experiment: ATG_FXR_TRANS: Attagene TRANS-FACTORIAL HepG2 Assay for Farnesoid X Receptor (FXR) (AID 2282979; active means hit-call score of the fitted dose curve at least 0.9, where 1 is the maximum;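 further: hits raise reporter mRNA above DMSO so AC50 marks FXR activation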). The conditions noted are these: HepG2 Attagene TRANS FXR-GAL4 reporter transcription. A digest of the protocol: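 Read-out: fluorescent reporter transcripts quantified by capillary electrophoresis after RT-PCR of total RNA. Source cells were HepG2 transiently carrying chimeric NR-GAL4 plus GAL4-UAS reporter units, dosed 24 h. Activity fitted upward relative to DMSO baseline.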

The target in experiment [15] is Oxysterols receptor LXR-beta (Homo sapiens) (UniProt P55055). The experiment is described as follows: ATG_LXRb_TRANS: Attagene TRANS-FACTORIAL HepG2 Assay for human Liver X Receptor beta (LXRb) (AID 2282981; active means hit-call score of the fitted dose curve at least 0.9, where 1 is the maximum). The conditions noted are these: HepG2 Attagene TRANS GAL4-LXRb reporter, mRNA. A digest of the protocol:
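After 24 h chemical treatment of transfected HepG2 cells carrying exogenous NR-Gal4 chimeras, reporter mRNA was quantified by fluorescent RT-PCR and capillary electrophoresis; activity taken as increase over DMSO controls.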

The nature of experiment [16]: ATG_M_06_TRANS: Attagene TRANS-FACTORIAL HepG2 Assay for M06 Transcription Factor (Internal Marker) (AID 2282983; active means hit-call score of the fitted dose curve at least 0.9, where 1 is the maximum). The conditions noted are these: HepG2 Attagene TRANS M06 internal marker reporter. A digest of the protocol: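 Read-out: fluorescent reporter cDNA fragments resolved by capillary electrophoresis after RT-PCR and HpaI cut. Source cells were HepG2 carrying transfected multi-reporter GAL4 constructs, dosed 24 h. Increase over DMSO control analysed.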

Experiment [17] concerns the target Steroid hormone receptor ERR1 (Homo sapiens) (UniProt P11474). Kind of experiment: ATG_ERRa_TRANS: Attagene TRANS-FACTORIAL HepG2 Assay for human Estrogen-Related Receptor alpha (ERRa) (AID 2282971; active means hit-call score of the fitted dose curve at least 0.9, where 1 is the maximum). The note with it: HepG2 Attagene TRANS reporter, ERRa transactivation. A digest of the protocol: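 Transfected HepG2, 24 h dosing, ERRa-Gal4 chimera driving GAL4-UAS reporter. Readout: reporter mRNA via RT-PCR plus capillary electrophoresis (fluorescence). Positive direction vs DMSO control.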

Experiment [18] has as its target Estrogen-related receptor gamma (Homo sapiens) (UniProt P62508). The experiment is described as follows: ATG_ERRg_TRANS: Attagene TRANS-FACTORIAL HepG2 Assay for human Estrogen-Related Receptor gamma (ERRg) (AID 2282977; active means hit-call score of the fitted dose curve at least 0.9, where 1 is the maximum;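 further: hits increase reporter signal over DMSO so potencies reflect activators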). The conditions noted are these: HepG2 Attagene TRANS reporter, ERRg transactivation. A digest of the protocol: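 Exogenous NR-Gal4 chimera activity measured as reporter transcript induction after 24 h in transiently transfected HepG2 cells. RNA reverse-transcribed, PCR-amplified, 6-FAM-labelled and resolved by capillary electrophoresis; increase over DMSO baseline.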

The target in experiment [19] is Oxysterols receptor LXR-alpha (Homo sapiens) (UniProt Q13133). The experiment is described as follows: ATG_LXRa_TRANS: Attagene TRANS-FACTORIAL HepG2 Assay for human Liver X Receptor alpha (LXRa) (AID 2282980; active means hit-call score of the fitted dose curve at least 0.9, where 1 is the maximum). The note with it: HepG2 Attagene TRANS reporter, LXRa transactivation. A digest of the protocol: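 Read-out: reporter transcript levels by RT-PCR plus capillary electrophoresis, fluorescence intensity. Transiently transfected HepG2, exogenous NR-GAL4 chimera, GAL4-UAS reporters; 24 h compound exposure. Activity = increase over DMSO negative control.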

A short description of experiment [20]: ATG_M_32_TRANS: Attagene TRANS-FACTORIAL HepG2 Assay for M32 Transcription Factor (Internal Marker) (AID 2282984; active means hit-call score of the fitted dose curve at least 0.9, where 1 is the maximum;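 further: transcript level of a background control reporter unit measured by RT-PCR and capillary electrophoresis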). The conditions noted are these: HepG2 Attagene TRANS M32 internal marker reporter. A digest of the protocol: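 Internal background reporter in transfected HepG2: after 24 h chemical exposure, RNA reverse-transcribed, reporter cDNA amplified, fluorescently labelled and HpaI-cut, then sized by capillary electrophoresis. Gain of signal fitted against DMSO control.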

Glucocorticoid receptor (Homo sapiens), sequence (P04150 whole entry, looked up, the tested form may be a part): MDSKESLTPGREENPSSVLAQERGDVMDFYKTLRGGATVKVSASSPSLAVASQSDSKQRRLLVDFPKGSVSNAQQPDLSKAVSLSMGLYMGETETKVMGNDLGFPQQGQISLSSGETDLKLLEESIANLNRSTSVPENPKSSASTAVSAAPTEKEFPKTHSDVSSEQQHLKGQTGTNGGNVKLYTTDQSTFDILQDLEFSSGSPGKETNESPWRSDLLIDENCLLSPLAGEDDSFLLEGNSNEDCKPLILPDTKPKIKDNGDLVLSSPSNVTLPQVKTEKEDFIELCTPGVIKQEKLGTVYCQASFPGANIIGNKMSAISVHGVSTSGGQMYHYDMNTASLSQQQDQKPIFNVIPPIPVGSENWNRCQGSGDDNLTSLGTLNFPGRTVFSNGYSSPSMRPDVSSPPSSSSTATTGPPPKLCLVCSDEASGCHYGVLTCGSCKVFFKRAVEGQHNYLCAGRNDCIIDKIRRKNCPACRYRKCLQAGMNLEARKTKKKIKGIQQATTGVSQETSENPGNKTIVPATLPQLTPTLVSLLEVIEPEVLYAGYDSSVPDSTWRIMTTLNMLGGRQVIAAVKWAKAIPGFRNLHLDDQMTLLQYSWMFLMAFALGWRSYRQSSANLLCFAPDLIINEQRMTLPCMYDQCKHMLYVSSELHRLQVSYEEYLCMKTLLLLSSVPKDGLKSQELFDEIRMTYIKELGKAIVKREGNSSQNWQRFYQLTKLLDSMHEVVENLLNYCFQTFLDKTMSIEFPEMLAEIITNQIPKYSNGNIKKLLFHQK
Nuclear receptor subfamily 1 group I member 3 (Homo sapiens), sequence (Q14994 whole entry, looked up, the tested form may be a part): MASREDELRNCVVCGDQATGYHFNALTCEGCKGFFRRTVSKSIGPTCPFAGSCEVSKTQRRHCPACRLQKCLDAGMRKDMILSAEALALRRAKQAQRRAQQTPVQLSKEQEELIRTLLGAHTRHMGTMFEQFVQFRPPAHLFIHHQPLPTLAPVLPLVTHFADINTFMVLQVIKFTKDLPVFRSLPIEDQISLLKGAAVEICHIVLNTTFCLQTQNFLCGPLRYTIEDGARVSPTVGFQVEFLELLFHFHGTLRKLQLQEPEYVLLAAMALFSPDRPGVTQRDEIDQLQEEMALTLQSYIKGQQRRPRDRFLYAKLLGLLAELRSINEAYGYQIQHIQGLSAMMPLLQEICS
Hepatocyte nuclear factor 4-alpha (Homo sapiens), sequence (P41235 whole entry, looked up, the tested form may be a part): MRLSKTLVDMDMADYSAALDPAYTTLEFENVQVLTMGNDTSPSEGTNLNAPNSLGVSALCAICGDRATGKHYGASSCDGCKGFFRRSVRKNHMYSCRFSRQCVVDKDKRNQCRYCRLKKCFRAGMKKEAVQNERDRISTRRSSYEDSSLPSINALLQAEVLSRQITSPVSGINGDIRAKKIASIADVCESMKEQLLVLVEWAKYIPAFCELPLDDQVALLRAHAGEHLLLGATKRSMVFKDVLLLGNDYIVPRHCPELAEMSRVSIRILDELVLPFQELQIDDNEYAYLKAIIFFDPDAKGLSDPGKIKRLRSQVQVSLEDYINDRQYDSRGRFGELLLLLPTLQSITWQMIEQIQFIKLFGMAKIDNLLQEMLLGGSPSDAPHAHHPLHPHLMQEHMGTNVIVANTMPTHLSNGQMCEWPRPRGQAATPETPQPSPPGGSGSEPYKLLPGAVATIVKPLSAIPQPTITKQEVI
Nuclear receptor subfamily 4 group A member 2 (Homo sapiens), sequence (P43354 whole entry, looked up, the tested form may be a part): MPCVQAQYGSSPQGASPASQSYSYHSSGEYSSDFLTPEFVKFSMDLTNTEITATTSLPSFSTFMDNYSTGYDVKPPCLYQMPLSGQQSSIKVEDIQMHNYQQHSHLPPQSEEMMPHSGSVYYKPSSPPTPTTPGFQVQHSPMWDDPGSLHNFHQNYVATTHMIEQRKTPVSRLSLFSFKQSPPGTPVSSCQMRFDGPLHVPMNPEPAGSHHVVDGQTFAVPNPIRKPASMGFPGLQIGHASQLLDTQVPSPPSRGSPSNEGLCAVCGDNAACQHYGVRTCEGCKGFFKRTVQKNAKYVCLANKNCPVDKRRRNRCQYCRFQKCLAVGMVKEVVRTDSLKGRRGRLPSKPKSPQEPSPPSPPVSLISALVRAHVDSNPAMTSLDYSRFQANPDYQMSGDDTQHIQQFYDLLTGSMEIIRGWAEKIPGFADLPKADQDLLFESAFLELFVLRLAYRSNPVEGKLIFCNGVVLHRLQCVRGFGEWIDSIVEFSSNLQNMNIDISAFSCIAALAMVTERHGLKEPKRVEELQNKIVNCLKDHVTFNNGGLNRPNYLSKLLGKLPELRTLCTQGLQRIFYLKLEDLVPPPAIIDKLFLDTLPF
X-box-binding protein 1 (Homo sapiens), sequence (P17861 whole entry, looked up): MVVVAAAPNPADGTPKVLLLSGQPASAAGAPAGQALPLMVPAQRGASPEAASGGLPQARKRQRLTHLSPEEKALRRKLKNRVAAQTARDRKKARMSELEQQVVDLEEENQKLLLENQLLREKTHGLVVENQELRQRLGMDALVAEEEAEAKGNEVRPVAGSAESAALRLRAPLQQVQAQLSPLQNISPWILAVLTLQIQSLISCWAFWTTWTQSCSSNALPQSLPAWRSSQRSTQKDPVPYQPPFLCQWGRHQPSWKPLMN
Transcriptional activator Myb (Homo sapiens), sequence (P10242 whole entry, looked up): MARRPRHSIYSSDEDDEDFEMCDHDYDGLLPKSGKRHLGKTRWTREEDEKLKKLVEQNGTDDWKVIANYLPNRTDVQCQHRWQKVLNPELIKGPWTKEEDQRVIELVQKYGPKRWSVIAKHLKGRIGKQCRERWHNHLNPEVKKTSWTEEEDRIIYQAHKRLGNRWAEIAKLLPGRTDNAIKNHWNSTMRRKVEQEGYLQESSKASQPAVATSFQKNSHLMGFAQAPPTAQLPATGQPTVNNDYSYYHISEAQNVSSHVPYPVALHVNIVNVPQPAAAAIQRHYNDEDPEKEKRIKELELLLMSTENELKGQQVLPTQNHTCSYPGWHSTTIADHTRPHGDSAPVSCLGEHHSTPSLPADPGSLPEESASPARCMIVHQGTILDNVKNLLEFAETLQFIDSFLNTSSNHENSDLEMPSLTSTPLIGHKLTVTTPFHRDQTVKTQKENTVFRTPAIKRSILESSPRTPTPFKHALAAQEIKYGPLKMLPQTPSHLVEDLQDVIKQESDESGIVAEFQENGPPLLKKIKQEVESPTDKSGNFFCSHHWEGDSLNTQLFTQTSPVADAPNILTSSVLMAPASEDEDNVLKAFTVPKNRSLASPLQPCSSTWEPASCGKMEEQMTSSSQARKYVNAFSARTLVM
Nuclear respiratory factor 1 (Homo sapiens), sequence (Q16656 whole entry, looked up): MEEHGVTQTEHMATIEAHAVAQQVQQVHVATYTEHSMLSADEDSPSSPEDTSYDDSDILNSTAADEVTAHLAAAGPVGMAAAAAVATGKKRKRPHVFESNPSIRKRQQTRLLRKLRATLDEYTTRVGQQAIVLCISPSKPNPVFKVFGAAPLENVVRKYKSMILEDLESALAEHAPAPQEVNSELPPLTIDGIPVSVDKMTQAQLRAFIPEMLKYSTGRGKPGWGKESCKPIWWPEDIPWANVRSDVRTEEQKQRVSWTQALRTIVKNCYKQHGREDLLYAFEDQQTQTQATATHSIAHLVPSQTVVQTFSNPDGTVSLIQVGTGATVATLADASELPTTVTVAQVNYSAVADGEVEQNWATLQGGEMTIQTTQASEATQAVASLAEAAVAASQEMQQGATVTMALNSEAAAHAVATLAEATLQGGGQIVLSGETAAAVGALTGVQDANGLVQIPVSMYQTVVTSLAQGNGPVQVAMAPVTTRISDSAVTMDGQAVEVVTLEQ
Bile acid receptor (Homo sapiens), sequence (Q96RI1 whole entry, looked up, the tested form may be a part): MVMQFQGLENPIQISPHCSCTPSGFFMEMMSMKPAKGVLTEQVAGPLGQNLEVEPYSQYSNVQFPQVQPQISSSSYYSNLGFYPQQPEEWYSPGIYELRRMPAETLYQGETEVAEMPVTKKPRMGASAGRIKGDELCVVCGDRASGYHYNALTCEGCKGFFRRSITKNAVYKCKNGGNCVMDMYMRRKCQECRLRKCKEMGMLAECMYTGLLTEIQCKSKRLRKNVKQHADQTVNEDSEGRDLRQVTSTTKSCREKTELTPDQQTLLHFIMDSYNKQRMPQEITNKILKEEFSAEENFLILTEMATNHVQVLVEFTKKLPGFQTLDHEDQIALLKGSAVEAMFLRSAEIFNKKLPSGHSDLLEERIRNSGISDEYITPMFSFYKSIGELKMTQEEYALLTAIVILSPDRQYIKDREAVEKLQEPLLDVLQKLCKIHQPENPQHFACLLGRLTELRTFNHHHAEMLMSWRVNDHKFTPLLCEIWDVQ
Oxysterols receptor LXR-beta (Homo sapiens), sequence (P55055 whole entry, looked up, the tested form may be a part): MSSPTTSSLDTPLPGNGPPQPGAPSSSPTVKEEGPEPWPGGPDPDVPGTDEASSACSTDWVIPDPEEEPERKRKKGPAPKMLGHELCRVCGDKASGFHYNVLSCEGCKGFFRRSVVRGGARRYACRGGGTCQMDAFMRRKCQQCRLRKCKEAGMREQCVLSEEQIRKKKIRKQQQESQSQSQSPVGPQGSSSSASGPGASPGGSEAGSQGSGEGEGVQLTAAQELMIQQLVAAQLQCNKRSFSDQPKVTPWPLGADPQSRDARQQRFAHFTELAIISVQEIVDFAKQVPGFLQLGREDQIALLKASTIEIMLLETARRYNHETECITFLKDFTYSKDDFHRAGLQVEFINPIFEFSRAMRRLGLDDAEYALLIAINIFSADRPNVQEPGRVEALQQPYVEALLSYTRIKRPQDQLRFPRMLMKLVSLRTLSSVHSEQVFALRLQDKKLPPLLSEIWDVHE
Oxysterols receptor LXR-alpha (Homo sapiens), sequence (Q13133 whole entry, looked up, the tested form may be a part): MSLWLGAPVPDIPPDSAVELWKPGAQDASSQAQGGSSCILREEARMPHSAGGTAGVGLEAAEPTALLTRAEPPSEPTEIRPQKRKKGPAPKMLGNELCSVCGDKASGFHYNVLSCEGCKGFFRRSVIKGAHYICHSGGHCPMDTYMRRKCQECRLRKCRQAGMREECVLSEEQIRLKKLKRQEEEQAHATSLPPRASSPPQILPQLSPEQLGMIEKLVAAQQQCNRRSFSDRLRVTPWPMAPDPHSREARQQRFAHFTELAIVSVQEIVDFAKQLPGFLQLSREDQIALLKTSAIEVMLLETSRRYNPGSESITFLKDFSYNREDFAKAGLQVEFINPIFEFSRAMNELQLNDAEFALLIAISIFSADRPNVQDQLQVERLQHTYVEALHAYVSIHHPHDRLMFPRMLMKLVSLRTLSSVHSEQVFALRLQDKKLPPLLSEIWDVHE

For `CCC(C)S` (stereo unspecified), the call in experiment [1], in [2], in experiment [3], in [4], in experiment [5] and in experiment [6] was inactive. For the same molecule, the molecule was classed as inactive in [7], in experiment [8], in [9] and in experiment [10].
As to `CCCC(=O)OC(C)(C)Cc1ccccc1`, the call in [1], in experiment [2], in experiment [3], in experiment [4], in [5] and in experiment [6] was inactive. Also, the result in experiment [11], in experiment [7], in [12], in experiment [13], in experiment [8] and in experiment [9] was inactive. Moreover, the molecule was called inactive in experiment [10].
As for `CCCCCc1ccco1`, the molecule was classed as inactive in experiment [1], in [2], in experiment [3], in [4], in [5] and in [6]. In addition, the outcome in experiment [14], in experiment [12], in [13], in experiment [8], in [9] and in [10] was inactive.
Turning to `COCCOC(=O)c1ccccc1C(=O)OCCOC`, the call in experiment [1], in experiment [2], in experiment [3], in experiment [4], in experiment [5] and in experiment [6] was inactive. Further, the result in [11], in experiment [15], in experiment [12], in experiment [16], in [8] and in experiment [9] was inactive. In addition, the molecule was called inactive in [10].
In the case of `Cc1ccc(S(=O)(=O)Oc2ccc(N=Nc3ccc(-c4ccc(N=Nc5c(O)ccc6cc(S(=O)(=O)O)cc(S(=O)(=O)O)c56)c(C)c4)cc3C)cc2)cc1`, the molecule was called inactive in experiment [1], in experiment [4], in experiment [17], in experiment [5], in experiment [6] and in experiment [11]. For the same molecule, the result in [18], in [7], in experiment [14], in experiment [19], in experiment [15] and in experiment [20] was inactive. The outcome in experiment [13], in [8], in experiment [9] and in experiment [10] was inactive. The values for the AC50 in experiment [2] and in experiment [3] were 40.6 µM (active) and 14.1 µM (active), respectively.
